Molecules are shown by their SMILES. Values without a mark were called inactive.

This assay is described as follows: basal CRE-LacZ reporter activity in PC12 – cell-based, unstimulated, primary screen (AID 1145). As to conditions: no forskolin, luminescence, 4.5 h, higher = more signal, called active from +8 up or from −8 down.
For `C=C(C)C1C(=C)CN([C@H](CO)c2ccccc2)C1=O` (stereo partly specified), the z-score is -0.141.
In the case of `COc1ccc(C(O)C2C=CC3C(=O)N(c4ccccc4)C(=O)C3N2Nc2ccccc2F)cc1OCc1ccccc1` (stereo unspecified), the z-score was -0.143.
For `COCCCNC(=O)[C@@]1(Cc2ccccc2)N=C(c2ccc(OCCCO)cc2)O[C@H]1c1ccccc1`, the z-score is -0.0249.
`CC(C)C(CO)N1C(=O)[C@@H]2[C@H]3C(=O)OCC=C[C@H]3OC23C=CCN(C(C)C)C(=O)[C@@H]13` (stereo partly specified): the z-score is -0.757.
Take `[N-]=[N+]=Nc1ccccc1[C@H]1OC(c2ccc(OCCCO)cc2)=N[C@@]1(Cc1ccccc1)C(=O)O`: the z-score was -0.0249.
`Cc1ccc(S[C@]2(C(=O)NC(C)C)CC(=O)N(Cc3ccccc3Cl)[C@@H]2c2ccc(CO)cc2I)cc1`: the z-score is -0.374.
As to `CN(C)CCCCCCNC(=O)[C@@H]1C[C@@H]2C(=O)N[C@@H](CCCCN)C(=O)N2[C@@H]1c1cccc(OCCO)c1`, the z-score is -0.268.
For the molecule `CC(C)(C)OC(=O)CC[C@]12N=C(c3ccc(OCCCO)cc3)O[C@H]1c1ccccc1N(CCS(=O)(=O)c1ccccc1)C2=O`, the z-score was 3.64.
As to `COCCn1c(C(=O)N2CCCC2)cc2c1C[C@H]1CN(C(=O)c3ccccc3)[C@@](Cc3ccc(F)cc3)(C(=O)OC)[C@@H]21`, the z-score is -0.568.
For `CC1CC/C=C\[C@H]2OC34C=CCN(C(C)(C)C)C(=O)[C@H]3N(CCCCCCO)C(=O)[C@@H]4C2C(=O)O1` (stereo partly specified), the z-score was 0.74.
Take `COCCOC(=O)N1C(=O)[C@@]2(c3cc(C#Cc4ccc(OC)cc4)ccc31)[C@H](C(N)=O)[C@H]1C(=O)O[C@H](c3ccccc3)[C@H](c3ccccc3)N1[C@@H]2c1ccccc1OCCO`: the z-score was -0.168.

For the origin of these results see PubChem BioAssay.
